# Experimental data as given in PubChem BioAssay (Tox21).
# Values without a mark were called inactive. Where a call stands in place of a potency, no number is given. Calls of active or inactive are those of the source. Calls come from the whole dose curve.
# Molecular target: Muscarinic acetylcholine receptor M1 (Homo sapiens) (UniProt P11229)
# Assay: Cholinergic receptor muscarinic 1 (CHRM1) small molecule agonists, cell-based qHTS assay (AID 1963589); note: nearly all actives have a fitted effect of over 35% in size
# Summary of the method: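 Stable CHRM1-CHO cells (human receptor) were incubated 18 h, dye-loaded for 1 h at 37 C and exposed to test compounds for agonist activity, with calcium-dependent fluorescence followed kinetically.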
# Sequence of Muscarinic acetylcholine receptor M1 (Homo sapiens) (P11229 whole entry, looked up): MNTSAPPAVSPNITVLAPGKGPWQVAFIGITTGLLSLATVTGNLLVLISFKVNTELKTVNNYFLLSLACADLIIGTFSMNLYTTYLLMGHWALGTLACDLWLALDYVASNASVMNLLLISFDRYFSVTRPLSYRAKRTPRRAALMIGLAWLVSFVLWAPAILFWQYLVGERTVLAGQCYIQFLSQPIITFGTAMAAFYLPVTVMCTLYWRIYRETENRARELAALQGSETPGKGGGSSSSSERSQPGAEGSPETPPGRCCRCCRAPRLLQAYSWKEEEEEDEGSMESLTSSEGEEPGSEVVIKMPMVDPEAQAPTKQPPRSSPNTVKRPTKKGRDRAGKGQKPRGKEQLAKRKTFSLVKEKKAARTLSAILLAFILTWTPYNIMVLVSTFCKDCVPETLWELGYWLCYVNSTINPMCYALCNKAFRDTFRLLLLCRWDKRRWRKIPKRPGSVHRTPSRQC
Compound,Potency,activation
CCCCCCC1(C)CCC(=O)O1 (configuration not stated),inactive,
O=S(O)CO,inactive,
O=c1[nH]c2ccc(Cl)cc2o1,inactive,
COCCCC/C(=N\OCCN)c1ccc(C(F)(F)F)cc1,inactive,
COc1cc(OC)nc(O[C@H](C(=O)O)C(OC)(c2ccccc2)c2ccccc2)n1,inactive,
NC[C@H]1O[C@H](O[C@H]2[C@H](O)[C@@H](O[C@H]3O[C@H](CO)[C@@H](O)[C@H](N)[C@H]3O)[C@H](N)C[C@@H]2N)[C@H](N)[C@@H](O)[C@@H]1O,,-0.129% [at 15.8 µM]
NC(=O)N[C@@H](CCC(=O)O)C(=O)O,inactive,
CC1(C)COCN1,inactive,
CC[N+](C)(C)c1cccc(O)c1,inactive,
C=C(C)C(=O)NCCC[N+](C)(C)C,inactive,
CCCCCCCCCCCCCCCCI,,1.29% [at 15.8 µM]
CC/C=C\C#N,inactive,
O=C(CCS)OCC(COC(=O)CCS)(COC(=O)CCS)COC(=O)CCS,inactive,
CC(C)CCCO,inactive,
CN(C)C(=O)Oc1ccc[n+](C)c1,inactive,
C1CSCCS1,inactive,
CC(=O)c1ccccc1N,inactive,
C=C(C)[C@H]1CC=C(C)CC1,inactive,
CC[C@H](C)[C@@H](C(=O)O)n1sc2ccccc2c1=O,inactive,
CCc1ccc(C=O)cc1,inactive,
O=C(O)c1ccc([N+](=O)[O-])cc1,inactive,
Nc1ccc(N=Nc2ccccc2)c(N)n1,inactive,
Cc1cc(C)c(N)c(Cl)c1,inactive,
C=C(C)[C@@H]1CC[C@@H](C)C[C@@H]1O,inactive,
COc1cc(C=O)ccc1OC(=O)C(C)C,inactive,
CCOC(=O)OC(=O)OCC,inactive,

Compound,Potency,activation
Nc1ccc(Oc2ccc(Cl)cc2)cc1,inactive,
C=C(C)C(=O)OCCNC(C)(C)C,inactive,
CC(C)(C)C(=O)OCOC(=O)C1N2C(=O)CC2S(=O)(=O)C1(C)C (configuration not stated),inactive,
N[C@H](C(=O)O)c1ccc(O)cc1,,0.717% [at 15.8 µM]
COCCOCCOCCOCCO,inactive,
C=CC(=O)OCCOC(=O)C=C,inactive,
OCCCCCCCl,inactive,
CCCC(=O)CC,inactive,
C=C(C)C(=O)OCCOCCOCCOC(=O)C(=C)C,inactive,
OC[C@H]1O[C@H](O[C@H]2O[C@H](CO)[C@@H](O)[C@H](O)[C@H]2O)[C@H](O)[C@@H](O)[C@@H]1O,inactive,
CC(=O)CC/C=C(\C)CC/C=C(\C)CC/C=C(\C)CCC=C(C)C,inactive,
COC(=O)c1ccc(C(=O)OC)cc1,inactive,
COc1cc(Cl)ccc1Cl,inactive,
CNC(=O)Nc1ccc(Cl)c(Cl)c1,inactive,
COc1ccc(-c2coc3cc(O)cc(O)c3c2=O)cc1,inactive,
CO[Si](CCCOCC1CO1)(OC)OC (configuration not stated),inactive,
COc1ccc2cccc(CCNC(C)=O)c2c1,inactive,
O=C(NCN1CCOCC1)c1cnccn1,inactive,
NC(=O)C1CO1 (configuration not stated),inactive,
C=CC(=O)CC,inactive,
Cc1ccccc1C(N)=O,inactive,
COCCCOc1cc(C[C@@H](C[C@H](N)[C@@H](O)C[C@H](C(=O)NCC(C)(C)C(N)=O)C(C)C)C(C)C)ccc1OC,inactive,
Oc1ccc(Sc2ccc(O)cc2)cc1,inactive,
c1ccc(CSCc2ccccc2)cc1,inactive,
CCCCCCS,inactive,
CC(C)OC(C)C,inactive,

Compound,Potency,activation
[Cl][Dy]([Cl])[Cl],inactive,
COC(=O)c1ccc([N+](=O)[O-])cc1,inactive,
CS(=O)(=O)O,inactive,
CCCCCc1cccc(=O)o1,inactive,
CC(=N\O)/C(C)=N/O,inactive,
CCOc1ccccc1C(N)=O,inactive,
O=C(Nc1ccc([N+](=O)[O-])cc1)Nc1ccc([N+](=O)[O-])cc1 (tested in a mixture with another compound),inactive,
Cc1ccc(Nc2ccc(O)c3c2C(=O)c2ccccc2C3=O)cc1,inactive,
CC(=O)c1ccc(O)c(C(N)=O)c1,inactive,
CC1=CC[C@H](CC=O)C1(C)C,inactive,
CCCC(C)CCC(C)=O (configuration not stated),inactive,
O=C(O)c1cccc(Cl)c1Cl,inactive,
COc1nc(N)nc2nc[nH]c12,inactive,
CC(=O)c1cc2ccccc2s1,inactive,
CC(=O)/C=C/c1ccco1,inactive,
CCC(C)C1CCCCC1=O (configuration not stated),inactive,
Nc1cc(C(Cl)=C(Cl)Cl)c(S(N)(=O)=O)cc1S(N)(=O)=O,inactive,
Cc1cc(N)n(-c2ccccc2)n1,inactive,
COCC(O)CO (configuration not stated),inactive,
COc1cc(/C=C/C(N)=O)cc(OC)c1OC,inactive,
CCCCOC(=O)[C@H](C)O,inactive,
CC(=O)C1(C)CC2=C(CCCC2(C)C)CC1C (configuration not stated),inactive,
CCCOC(C)=O,inactive,
O=P(O)(OCc1ccccc1)OCc1ccccc1,inactive,
CC(O)C(C)O (configuration not stated),inactive,
